Drawing on PubChem BioAssay, this text covers composite z-score and z-score for six molecules.

Experiment [1] relates to Plasmodium falciparum Sir2 (PF13_0152, Sir2A). In words: Plasmodium falciparum Sir2A binding compounds – biochemical, small-molecule microarray, 635 nm fluorescence, primary screen (AID 1098).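 Note: score merges spot fluorescence intensity with its signal-to-noise ratio.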 To be noted: fluorescence 635 nm, higher = more signal.
A short description of experiment [2]: probe aDKK1 binding to arrayed compounds – biochemical, biotinylated probe, 635/667 nm fluorescence, primary screen (AID 1099).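 Note: score merges 667nm spot fluorescence with signal to noise across triplicate slides.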 As to conditions: small-molecule microarray, higher = more signal.
Experiment [3] can be described thus: probe aCHRDL2 binding to arrayed compounds – biochemical, biotinylated probe, 635/667 nm fluorescence, primary screen (AID 1100). As to conditions: small-molecule microarray, higher = more signal.
Experiment [4] in a line: change in splice reporter luminescence, either direction, cell-based, HEK293, spliceosome inhibition project, primary screen (AID 1101).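 Note: HEK293 cells carrying a splicing-competent luciferase reporter gene; test concentration not given here.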 As to conditions: HEK293 splicing luciferase reporter, 24 h, higher = more signal, called active from +8 up or from −8 down.
Experiment [5] addresses Fibroblast growth factor 10 (Homo sapiens) (UniProt O15520). As to the kind of experiment: compounds binding fibroblast growth factor 10 – biochemical, small-molecule microarray, 635 nm fluorescence, primary screen (AID 1102). To be noted: FGF10 binding, fluorescence 635 nm, higher = more signal.
Experiment [6] deals with glycogen synthase kinase-3 (GSK3A per assay name; protocol says GSK3B). In words: compounds binding glycogen synthase kinase-3 – biochemical, small-molecule microarray, 635 nm fluorescence, GSK3A, primary screen (AID 1103). Note: the record names both GSK3A and GSK3B. To be noted: fluorescence 635 nm, higher = more signal.
For experiment [7], the target named is Epidermal growth factor receptor (Homo sapiens) (UniProt P00533). As to the kind of experiment: compounds binding epidermal growth factor receptor – biochemical, small-molecule microarray, 635 nm fluorescence, primary screen (AID 1104).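 Note: score merges 667 nm emission intensity with spot signal to noise over triplicate slides.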 As to conditions: EGFR binding, higher = more signal.
Sequence of Epidermal growth factor receptor (Homo sapiens) (P00533 whole entry, looked up): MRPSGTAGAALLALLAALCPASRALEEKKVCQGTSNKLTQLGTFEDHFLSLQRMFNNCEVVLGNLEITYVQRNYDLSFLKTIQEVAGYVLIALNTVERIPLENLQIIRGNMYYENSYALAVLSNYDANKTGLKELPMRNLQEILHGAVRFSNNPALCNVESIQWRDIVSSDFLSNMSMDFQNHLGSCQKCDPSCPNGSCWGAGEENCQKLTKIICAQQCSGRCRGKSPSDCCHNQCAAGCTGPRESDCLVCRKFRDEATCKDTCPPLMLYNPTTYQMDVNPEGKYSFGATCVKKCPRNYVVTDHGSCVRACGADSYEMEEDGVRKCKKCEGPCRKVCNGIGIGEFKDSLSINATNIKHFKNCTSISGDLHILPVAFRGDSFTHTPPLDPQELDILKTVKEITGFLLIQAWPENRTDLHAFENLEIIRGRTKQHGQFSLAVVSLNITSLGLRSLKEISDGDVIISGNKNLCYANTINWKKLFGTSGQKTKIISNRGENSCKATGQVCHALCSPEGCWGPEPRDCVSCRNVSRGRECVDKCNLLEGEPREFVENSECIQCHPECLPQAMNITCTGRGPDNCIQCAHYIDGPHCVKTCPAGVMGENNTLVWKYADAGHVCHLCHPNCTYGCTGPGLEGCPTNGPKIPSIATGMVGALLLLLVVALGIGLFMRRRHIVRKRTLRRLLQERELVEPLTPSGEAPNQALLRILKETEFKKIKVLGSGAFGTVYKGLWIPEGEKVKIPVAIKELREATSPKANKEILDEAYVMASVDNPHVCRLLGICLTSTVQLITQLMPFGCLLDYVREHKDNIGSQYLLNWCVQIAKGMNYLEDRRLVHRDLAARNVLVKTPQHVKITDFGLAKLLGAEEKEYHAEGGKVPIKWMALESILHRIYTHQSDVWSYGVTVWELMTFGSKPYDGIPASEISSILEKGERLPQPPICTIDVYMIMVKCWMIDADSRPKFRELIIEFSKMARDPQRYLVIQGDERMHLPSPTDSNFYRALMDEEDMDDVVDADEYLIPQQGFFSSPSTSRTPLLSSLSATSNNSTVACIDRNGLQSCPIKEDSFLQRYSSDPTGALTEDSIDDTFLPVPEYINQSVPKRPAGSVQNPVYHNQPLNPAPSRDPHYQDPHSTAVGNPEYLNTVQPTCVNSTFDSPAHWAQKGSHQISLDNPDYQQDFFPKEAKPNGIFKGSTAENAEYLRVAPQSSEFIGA
In experiment [8] the target is Follistatin-related protein 3 (Homo sapiens) (UniProt O95633). In words: compounds binding follistatin-related protein 3 – biochemical, small-molecule microarray, 635 nm fluorescence, primary screen (AID 1105).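 Note: score merges emission near 667 nm and signal to noise per printed spot across three slides.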 As to conditions: FSTL3 binding, higher = more signal.
Sequence of Follistatin-related protein 3 (Homo sapiens) (O95633 whole entry, looked up): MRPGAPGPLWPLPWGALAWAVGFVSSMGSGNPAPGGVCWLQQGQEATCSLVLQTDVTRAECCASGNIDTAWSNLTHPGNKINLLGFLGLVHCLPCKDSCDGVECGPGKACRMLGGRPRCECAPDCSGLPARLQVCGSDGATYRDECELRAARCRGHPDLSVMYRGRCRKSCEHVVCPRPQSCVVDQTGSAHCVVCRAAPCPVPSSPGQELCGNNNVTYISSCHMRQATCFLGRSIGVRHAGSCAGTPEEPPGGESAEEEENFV
For experiment [9], the target named is Dickkopf-related protein 1 (Homo sapiens) (UniProt O94907). As to the kind of experiment: small molecules binding DKK1 protein – biochemical, small-molecule microarray, 635 nm fluorescence scan, primary screen (AID 1106).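 Note: score merges emission near 667 nm with signal to noise over three replicate slides.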 To be noted: higher = more signal.
Sequence of Dickkopf-related protein 1 (Homo sapiens) (O94907 whole entry, looked up): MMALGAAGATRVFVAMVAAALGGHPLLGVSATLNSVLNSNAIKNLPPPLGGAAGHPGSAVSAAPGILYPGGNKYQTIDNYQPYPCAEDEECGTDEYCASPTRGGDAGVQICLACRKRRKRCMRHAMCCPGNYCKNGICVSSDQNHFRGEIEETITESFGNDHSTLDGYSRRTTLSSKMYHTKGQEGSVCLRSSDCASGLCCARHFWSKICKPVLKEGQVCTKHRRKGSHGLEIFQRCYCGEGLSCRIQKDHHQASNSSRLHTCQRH
In experiment [10] the test system is Inhibin beta A chain (activin A). In words: small molecules binding activin A – biochemical, small-molecule microarray, 635 nm fluorescence scan, primary screen (AID 1107).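 Note: mouse activin A protein probed at 4.33 µg/mL on printed slides; score merges bound-protein fluorescence near 667 nm with spot signal-to-noise.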 To be noted: INHBA, higher = more signal.
Experiment [11] concerns Human papillomavirus type 1a protein E7 (residues 44-93). As to the kind of experiment: small molecules binding HPV E7 44-93 – biochemical, small-molecule microarray, residues 44-93, 635 nm fluorescence, primary screen (AID 1108).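 Note: E7 fragment applied at 1 µg/mL in TBST for 1 h at 4 C; score combines spot fluorescence with its signal to noise ratio.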 As to conditions: fluorescence 635 nm, higher = more signal.
The nature of experiment [12]: hepatitis C replication reporter changes, two-sided – Huh7 cells, luciferase reporter, HCV replication inhibitor project, primary screen (AID 1109).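 Note: huh7 hepatoma cells harbouring a luciferase neomycin HCV replicon reporter; luciferase luminescence as measure of HCV replicon replication; test concentration not given here.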 To be noted: Huh7 HCV replicon luciferase reporter, 48 h; higher = more signal. (A reporter such as luciferase makes a cellular process visible.)
The target in experiment [13] is Left-right determination factor 2 (Homo sapiens) (UniProt O00292). As to the kind of experiment: small molecules binding LEFTY2 protein – biochemical, small-molecule microarray, 635 nm fluorescence scan, primary screen (AID 1110). To be noted: higher = more signal.
Sequence of Left-right determination factor 2 (Homo sapiens) (O00292 whole entry, looked up): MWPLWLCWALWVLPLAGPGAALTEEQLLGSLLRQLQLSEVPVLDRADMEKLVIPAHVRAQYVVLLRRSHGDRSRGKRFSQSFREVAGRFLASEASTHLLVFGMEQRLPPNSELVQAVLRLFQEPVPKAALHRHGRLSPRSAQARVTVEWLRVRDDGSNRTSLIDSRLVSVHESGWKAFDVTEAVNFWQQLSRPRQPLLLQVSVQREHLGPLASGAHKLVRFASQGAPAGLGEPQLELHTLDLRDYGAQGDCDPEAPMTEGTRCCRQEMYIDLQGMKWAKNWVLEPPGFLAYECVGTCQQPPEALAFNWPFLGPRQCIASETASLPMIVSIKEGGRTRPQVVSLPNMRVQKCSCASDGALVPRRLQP
The target of experiment [14] is Calmodulin-1 (Homo sapiens) (UniProt P0DP23). In words: small molecules binding calmodulin-1 with EGTA – biochemical, small-molecule microarray, Cy5-labelled CALM1, profiling panel (AID 1111).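 Note: labelled calmodulin applied in Tris saline Tween buffer holding calcium plus EGTA and DTT.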 To be noted: Cy5-CALM1 binding fluorescence, higher = more signal.
The target is the same in experiment [15]. In words: small molecules binding Ca-loaded calmodulin-1 – biochemical, small-molecule microarray, Cy5-labelled CALM1, plus calcium, artefact control for SMM control-protein annotation, profiling panel (AID 1112).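 Note: score merges spot fluorescence with signal to noise from triplicate slides.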 To be noted: Cy5-CALM1 binding fluorescence, higher = more signal.
Experiment [16] can be described thus: probe aWnt5a binding to arrayed compounds – biochemical, biotinylated probe, 635/667 nm fluorescence, primary screen (AID 1113).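 Note: score merges 667 nm fluorescence intensity with signal-to-noise per printed feature.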 As to conditions: small-molecule microarray, higher = more signal.
The nature of experiment [17]: probe aShh binding to arrayed compounds – biochemical, biotinylated probe, 635/667 nm fluorescence, primary screen (AID 1114).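 Note: probe is biotin-labelled aShh protein from a stem cell growth factor screen; measures binding of labelled protein to compounds printed on the slide; score merges feature fluorescence at 667 nm with signal-to-noise.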 To be noted: small-molecule microarray, higher = more signal.
Experiment [18] can be described thus: probe aNog binding to arrayed compounds – biochemical, biotinylated probe, 635/667 nm fluorescence, primary screen (AID 1115).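 Note: probe is biotinylated aNog protein used at 0.15 µg/mL for 1 h at 4 C; z-score combines 667 nm fluorescence of each spot with its signal to noise.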 To be noted: small-molecule microarray, higher = more signal.
For experiment [19], the target named is Torsin-1A-interacting protein 1 (Homo sapiens) (UniProt Q5JTV8). As to the kind of experiment: compound microarray binding of lysate hLAP1 – cell lysate, small-molecule microarray, COS7 lysate, 635/667 nm fluorescence, primary screen (AID 1116). As to conditions: 635 nm fluorescence, higher = more signal.
Sequence of Torsin-1A-interacting protein 1 (Homo sapiens) (Q5JTV8 whole entry, looked up): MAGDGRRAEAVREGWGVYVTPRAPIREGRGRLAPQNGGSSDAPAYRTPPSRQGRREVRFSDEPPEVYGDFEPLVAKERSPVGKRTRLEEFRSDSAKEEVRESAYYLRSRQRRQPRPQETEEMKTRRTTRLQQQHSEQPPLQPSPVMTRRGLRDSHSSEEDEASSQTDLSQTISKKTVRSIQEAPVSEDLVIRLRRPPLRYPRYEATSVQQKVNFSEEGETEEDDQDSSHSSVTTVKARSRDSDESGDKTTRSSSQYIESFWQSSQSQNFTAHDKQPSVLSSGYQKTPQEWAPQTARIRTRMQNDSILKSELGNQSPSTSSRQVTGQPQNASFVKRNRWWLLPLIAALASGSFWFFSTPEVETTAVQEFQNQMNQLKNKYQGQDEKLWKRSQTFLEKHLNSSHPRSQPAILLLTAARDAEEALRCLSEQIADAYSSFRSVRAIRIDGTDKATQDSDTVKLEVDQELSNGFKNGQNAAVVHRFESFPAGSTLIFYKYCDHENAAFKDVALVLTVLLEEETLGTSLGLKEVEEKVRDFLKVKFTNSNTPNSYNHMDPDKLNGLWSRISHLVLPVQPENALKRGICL
In experiment [20] the target is Alpha-bungarotoxin (Bungarus multicinctus) (UniProt P60615). In words: compounds binding labelled alpha-BTX control protein – biochemical, small-molecule microarray, Alexa647 label, 635/667 nm fluorescence, artefact control for SMM control protein annotation, profiling panel (AID 1117). As to conditions: alpha-BTX-A647 binding fluorescence, higher = more signal.
Sequence of Alpha-bungarotoxin (Bungarus multicinctus) (P60615 whole entry, looked up): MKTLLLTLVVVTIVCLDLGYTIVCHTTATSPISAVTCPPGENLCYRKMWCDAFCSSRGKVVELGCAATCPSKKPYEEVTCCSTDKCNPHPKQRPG

Active and inactive are the calls of the source.

Sequence of Fibroblast growth factor 10 (Homo sapiens) (O15520 whole entry, looked up): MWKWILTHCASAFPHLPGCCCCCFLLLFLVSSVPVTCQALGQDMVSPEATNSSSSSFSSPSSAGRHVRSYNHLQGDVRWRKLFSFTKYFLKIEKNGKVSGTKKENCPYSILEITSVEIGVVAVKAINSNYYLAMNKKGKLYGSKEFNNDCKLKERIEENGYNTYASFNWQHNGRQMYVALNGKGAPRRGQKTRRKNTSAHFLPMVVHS

On to `CC(C)OC(=O)C=C1C[C@@H](c2ccc(C(F)(F)F)cc2)O[C@@H](c2ccc(C(F)(F)F)cc2)O1`, for which the composite z-score in experiment [1] was 1.12; in experiment [2], 0.164; in experiment [3], 0.492; in [5] it was 0.158; in experiment [6] it was 0.485; in experiment [7], -0.765. Further, the composite z-score in experiment [8] is 0.0144; in [9], -0.899; in [10], -0.522; in [11], 1.44; in experiment [13], -0.467; in experiment [14], 0.808. Further, the composite z-score in experiment [15] was 0.776; in experiment [16], -0.0643; in experiment [17] it was 0.536; in experiment [18] it was -0.261; in experiment [19], 2.25; in experiment [20], 1.83. Besides, the z-score in [4] is -1.55 (inactive); in [12], -0.512.
For `CCOC(=O)c1ccc(NC(=O)O[C@H]2[C@H](OC(=O)Nc3ccc4c(c3)OCO4)[C@H](OC(=O)Nc3ccc4c(c3)OCO4)[C@@H](OC)O[C@@H]2CO)cc1`, the composite z-score in experiment [1] turned out to be 1.56; in experiment [2] it was 0.901; in experiment [3], 0.944; in experiment [5], 1.33; in experiment [6], 1.33; in [7], 0.517. For the same molecule, the composite z-score was found to be 1.39 in experiment [8]; 1 in experiment [9]; 0.673 in experiment [10]; 1.03 in experiment [11]; 0.803 in [13]; 1.41 in [14]. Moreover, the composite z-score in experiment [15] was -0.179; in [16], 0.0771; in experiment [17] it was 0.369; in experiment [18], 0.252; in [19], 0.645; in experiment [20] it was 1.22. Moreover, the z-score in experiment [4] was 0.646 (inactive); in [12], 0.295.
Take `O=C1N(Cc2ccccc2)c2ccccc2[C@@H]2OC(c3ccc(OCCCO)cc3)=N[C@]12Cc1ccccc1`: the composite z-score in [1] was found to be 0.959; in [2] it was 0.659; in experiment [3], 1; in [5], 0.504; in [6], 0.852; in [7], 0.224. Besides, the composite z-score in experiment [8] turned out to be 0.61; in experiment [9] it was 0.0877; in [10] it was 1.13; in experiment [11] it was 1.45; in [13] it was 0.0601; in experiment [14], 1.05. The composite z-score is -0.338 in [15]; 0.0037 in [16]; 0.138 in [17]; 0.0705 in experiment [18]; 0.685 in [19]; 0.807 in [20]. The z-score is -0.0483 (inactive) in experiment [4] and -2.69 in experiment [12].
Regarding `CC[C@H]1C2=C3C(CC[C@H]4C(OCc5ccc(F)cc5C(F)(F)F)OC[C@](C)([C@@H]34)N(C(=O)OC(C)(C)C)C2)C(COC)C1COC` (stereo not given in full), the composite z-score was -0.0539 in [1]; 0.222 in [2]; 0.475 in [3]; -0.0147 in experiment [5]; -0.652 in [6]; -0.52 in experiment [7]. Also, the composite z-score in experiment [8] was 0.269; in [9], -0.384; in experiment [10], 0.561; in experiment [11], 0.732; in experiment [13], -0.696; in experiment [14], 0.914. Also, the composite z-score was 0.771 in experiment [15]; 0.0768 in [16]; -0.214 in [17]; 1.33 in experiment [18]; -0.0575 in experiment [19]; 0.0915 in experiment [20]. In addition, the z-score in experiment [4] was 0.477 (inactive); in experiment [12] it was -0.25.
In the case of `[N-]=[N+]=Nc1ccccc1C[C@]1(C(=O)N2CCOCC2)N=C(c2ccc(OCCCO)cc2)O[C@H]1c1ccccc1`, the composite z-score in experiment [1] stood at 1.11; in experiment [2], 1.45; in [3] it was 1.03; in experiment [5], 1.16; in [6], 1.29; in experiment [7], 0.307. For the same molecule, the composite z-score in experiment [8] is 1.01; in experiment [9] it was 1.93; in experiment [10], 0.52; in experiment [11], 1.04; in experiment [13] it was 0.444; in [14], 1.17. Moreover, the composite z-score was 0.173 in [15]; 0.104 in [16]; -0.153 in experiment [17]; 0.347 in [18]; 1.18 in [19]; 1.31 in [20]. In addition, the z-score was -0.963 (inactive) in [4] and -1.81 in [12].
For `CC(C)Cc1ccc(CN2CC[C@@H](NC(=O)Nc3ccccc3)C2)cc1`, the composite z-score was 1.06 in [1]; -0.342 in [2]; -0.358 in experiment [3]; -0.62 in experiment [5]; -0.274 in experiment [6]; -0.301 in experiment [7]. Further, the composite z-score is -0.496 in [8]; 0.238 in [9]; 0.692 in [10]; -0.709 in experiment [11]; 0.463 in [13]; -0.433 in experiment [14]. Besides, the composite z-score is 0.0615 in experiment [15]; -0.0202 in experiment [16]; -0.221 in experiment [17]; -0.164 in [18]; -0.311 in experiment [19]; 0.166 in experiment [20]. For the same molecule, the z-score was 2.68 (inactive) in experiment [4] and -4.9 in experiment [12].
